Source: PubChem BioAssay (Tox21)
Active and inactive are the calls of the source. Calls come from the whole dose curve; as a rule, active = well fitted curve in the direction sought with a large enough effect in the repeat runs; inconclusive = weak or mixed curves; inactive = flat fitted curve, though single readings scatter.

Assay: qHTS assay to test for compound auto fluorescence at 590 nm (red) in HepG2 cell free culture (AID 720684)
Details: cell-free medium autofluorescence, red 540/590 nm; series mostly up to 91.3 µM
Summary of the method: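 Measured in medium alone (MEM containing 10% FBS) following pintool addition of compound; emission at 590 nm with 540 nm excitation, referenced to Rose Bengal sodium.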

Row | Compound | outcome
1 | CNC(=O)N(C)c1nnc(C(C)(C)C)s1 | inactive
2 | CCC(C)c1cc([N+](=O)[O-])cc([N+](=O)[O-])c1O (stereo not given) | inactive
3 | COP(=O)(OC)OC | inactive
4 | CCN(CC)C(=O)SCc1ccc(Cl)cc1 | inactive
5 | CCN(N=O)C(N)=O | inactive
6 | Cc1ccccc1[N+](=O)[O-] | inactive
7 | Cc1ccc(OP(=O)(Oc2ccc(C)cc2)Oc2ccc(C)cc2)cc1 | inactive
8 | O=C(O)CC[N+](=O)[O-] | inactive
9 | CCCCC(CC)COC(=O)c1ccc(C(=O)OCC(CC)CCCC)c(C(=O)OCC(CC)CCCC)c1 (stereo not given) | inactive
10 | Nn1cnnc1 | inactive
11 | N[C@@H](Cc1ccc(N(CCCl)CCCl)cc1)C(=O)O | inactive
12 | c1nc[nH]n1 | inactive
13 | CCOP(=S)(OCC)O/N=C(\C#N)c1ccccc1 | inactive
14 | C[C@]12CCC(=O)C[C@@H]1CC[C@@H]1[C@@H]2CC[C@]2(C)[C@@H](O)CC[C@@H]12 | inactive
15 | O=c1oc2ccccc2c(O)c1C(CC(O)c1ccc(-c2ccc(Br)cc2)cc1)c1ccccc1 (stereo not given) | inactive
16 | Nc1ccc(Cl)c(Cl)c1 | inactive
17 | ClC1C(Cl)C(Cl)C(Cl)C(Cl)C1Cl (stereo not given) | inactive
18 | CN(C)c1ccc(C(=O)c2ccc(N(C)C)cc2)cc1 | inactive
19 | CCCCN(CCCC)N=O | inactive

Row | Compound | outcome
20 | O=C(Nc1ccc(Br)cc1)c1cc(Br)cc(Br)c1O | inactive
21 | S=C1NCCN1 | inactive
22 | CCOC(=S)S | inactive
23 | Oc1c(Cl)c(Cl)c(Cl)c(Cl)c1Cl | inactive
24 | O=P(Oc1ccccc1)(Oc1ccccc1)Oc1ccccc1 | inactive
25 | CC(O)CCO (stereo not given) | inactive
26 | O=P(O)(O)CCCl | inactive
27 | c1ccc(NNc2ccccc2)cc1 | inactive
28 | CC(C)(OOC(C)(C)c1ccccc1)c1ccccc1 | inactive
29 | CC(C)N(C(=O)SCC(Cl)=C(Cl)Cl)C(C)C | inactive
30 | O=[N+]([O-])c1ccc(O)c([N+](=O)[O-])c1 | inactive
31 | O=[N+]([O-])c1cccc2ccccc12 | inactive
32 | COP(=S)(OC)Oc1cc(Cl)c(Cl)cc1Cl | inactive
33 | C=CCc1ccc2c(c1)OCO2 | inactive
34 | CCN(CC)N=O | inactive
35 | C#C[C@]1(O)CC[C@H]2[C@@H]3CCC4=CC(=O)CC[C@]4(C)[C@H]3CC[C@@]21C | inactive
36 | c1ccc(P(c2ccccc2)c2ccccc2)cc1 | inactive
37 | Cc1cc(Cl)ccc1OCCCC(=O)O | inactive

Assay: qHTS assay to test for compound auto fluorescence at 460 nm (blue) in HepG2 cell free culture (AID 720685)
Details: Cell-free culture medium, blue autofluorescence 405/460 nm; series mostly up to 91.3 µM
Summary of the method: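 Compound (23 nL) or DMSO pinned into cell-free MEM with 10% FBS; blue fluorescence read at 405/460 nm excitation/emission, expressed as auto-fluorescence equivalency to triamterene.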

Row | Compound | outcome
38 | CNC(=O)N(C)c1nnc(C(C)(C)C)s1 | inactive
39 | CCC(C)c1cc([N+](=O)[O-])cc([N+](=O)[O-])c1O (stereo not given) | inactive
40 | COP(=O)(OC)OC | inactive
41 | CCN(CC)C(=O)SCc1ccc(Cl)cc1 | inactive
42 | CCN(N=O)C(N)=O | inactive
43 | Cc1ccccc1[N+](=O)[O-] | inactive
44 | Cc1ccc(OP(=O)(Oc2ccc(C)cc2)Oc2ccc(C)cc2)cc1 | inactive
45 | O=C(O)CC[N+](=O)[O-] | inactive
46 | CCCCC(CC)COC(=O)c1ccc(C(=O)OCC(CC)CCCC)c(C(=O)OCC(CC)CCCC)c1 (stereo not given) | inactive
47 | Nn1cnnc1 | inactive
48 | N[C@@H](Cc1ccc(N(CCCl)CCCl)cc1)C(=O)O | inactive
49 | c1nc[nH]n1 | inactive
50 | CCOP(=S)(OCC)O/N=C(\C#N)c1ccccc1 | inactive
51 | C[C@]12CCC(=O)C[C@@H]1CC[C@@H]1[C@@H]2CC[C@]2(C)[C@@H](O)CC[C@@H]12 | inactive
52 | O=c1oc2ccccc2c(O)c1C(CC(O)c1ccc(-c2ccc(Br)cc2)cc1)c1ccccc1 (stereo not given) | inactive
53 | Nc1ccc(Cl)c(Cl)c1 | inactive
54 | ClC1C(Cl)C(Cl)C(Cl)C(Cl)C1Cl (stereo not given) | inactive
55 | CCCCN(CCCC)N=O | inactive

Row | Compound | outcome
56 | O=C(Nc1ccc(Br)cc1)c1cc(Br)cc(Br)c1O | inactive
57 | S=C1NCCN1 | inactive
58 | CCOC(=S)S | inactive
59 | Oc1c(Cl)c(Cl)c(Cl)c(Cl)c1Cl | inactive
60 | O=P(Oc1ccccc1)(Oc1ccccc1)Oc1ccccc1 | inactive
61 | CC(O)CCO (stereo not given) | inactive
62 | O=P(O)(O)CCCl | inactive
63 | c1ccc(NNc2ccccc2)cc1 | inactive
64 | CC(C)(OOC(C)(C)c1ccccc1)c1ccccc1 | inactive
65 | CC(C)N(C(=O)SCC(Cl)=C(Cl)Cl)C(C)C | inactive
66 | O=[N+]([O-])c1ccc(O)c([N+](=O)[O-])c1 | inactive
67 | O=[N+]([O-])c1cccc2ccccc12 | inactive
68 | COP(=S)(OC)Oc1cc(Cl)c(Cl)cc1Cl | inactive
69 | C=CCc1ccc2c(c1)OCO2 | inactive
70 | CCN(CC)N=O | inactive
71 | C#C[C@]1(O)CC[C@H]2[C@@H]3CCC4=CC(=O)CC[C@]4(C)[C@H]3CC[C@@]21C | inactive
72 | c1ccc(P(c2ccccc2)c2ccccc2)cc1 | inactive
73 | Cc1cc(Cl)ccc1OCCCC(=O)O | inactive

Assay: qHTS assay to test for compound auto fluorescence at 535 nm (green) in HepG2 cell free culture (AID 720686)
Details: Cell-free medium, green autofluorescence 485/535 nm; series mostly up to 91.3 µM

Row | Compound | outcome
74 | CNC(=O)N(C)c1nnc(C(C)(C)C)s1 | inactive
75 | CCC(C)c1cc([N+](=O)[O-])cc([N+](=O)[O-])c1O (stereo not given) | inactive
76 | COP(=O)(OC)OC | inactive
77 | CCN(CC)C(=O)SCc1ccc(Cl)cc1 | inactive
78 | CCN(N=O)C(N)=O | inactive
79 | Cc1ccccc1[N+](=O)[O-] | inactive
80 | Cc1ccc(OP(=O)(Oc2ccc(C)cc2)Oc2ccc(C)cc2)cc1 | inactive
81 | O=C(O)CC[N+](=O)[O-] | inactive
82 | CCCCC(CC)COC(=O)c1ccc(C(=O)OCC(CC)CCCC)c(C(=O)OCC(CC)CCCC)c1 (stereo not given) | inactive
83 | Nn1cnnc1 | inactive
84 | N[C@@H](Cc1ccc(N(CCCl)CCCl)cc1)C(=O)O | inactive
85 | c1nc[nH]n1 | inactive
86 | CCOP(=S)(OCC)O/N=C(\C#N)c1ccccc1 | inactive
87 | C[C@]12CCC(=O)C[C@@H]1CC[C@@H]1[C@@H]2CC[C@]2(C)[C@@H](O)CC[C@@H]12 | inactive
88 | O=c1oc2ccccc2c(O)c1C(CC(O)c1ccc(-c2ccc(Br)cc2)cc1)c1ccccc1 (stereo not given) | inactive
89 | Nc1ccc(Cl)c(Cl)c1 | inactive
90 | ClC1C(Cl)C(Cl)C(Cl)C(Cl)C1Cl (stereo not given) | inactive
91 | CN(C)c1ccc(C(=O)c2ccc(N(C)C)cc2)cc1 | inactive
92 | CCCCN(CCCC)N=O | inactive

Row | Compound | outcome
93 | O=C(Nc1ccc(Br)cc1)c1cc(Br)cc(Br)c1O | inactive
94 | S=C1NCCN1 | inactive
95 | CCOC(=S)S | inactive
96 | Oc1c(Cl)c(Cl)c(Cl)c(Cl)c1Cl | inactive
97 | O=P(Oc1ccccc1)(Oc1ccccc1)Oc1ccccc1 | inactive
98 | CC(O)CCO (stereo not given) | inactive
99 | O=P(O)(O)CCCl | inactive
100 | c1ccc(NNc2ccccc2)cc1 | inactive
101 | CC(C)(OOC(C)(C)c1ccccc1)c1ccccc1 | inactive
102 | CC(C)N(C(=O)SCC(Cl)=C(Cl)Cl)C(C)C | inactive
103 | O=[N+]([O-])c1ccc(O)c([N+](=O)[O-])c1 | inactive
104 | O=[N+]([O-])c1cccc2ccccc12 | inactive
105 | COP(=S)(OC)Oc1cc(Cl)c(Cl)cc1Cl | inactive
106 | C=CCc1ccc2c(c1)OCO2 | inactive
107 | CCN(CC)N=O | inactive
108 | C#C[C@]1(O)CC[C@H]2[C@@H]3CCC4=CC(=O)CC[C@]4(C)[C@H]3CC[C@@]21C | inactive
109 | c1ccc(P(c2ccccc2)c2ccccc2)cc1 | inactive
110 | Cc1cc(Cl)ccc1OCCCC(=O)O | inactive
